From the supplement of paper PMC4466140

Experiments:
Test in all cases: SPOT peptide array binding signal intensity (averaged, normalized) (arbitrary units (background-subtracted, floor 0; scale differs between SH3 domains)); higher = stronger binding of the SH3 domain to the peptide
CaNbp2 = molecular target: CaNbp2
Outline: (§1)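 SH3 domains from four yeast species were expressed as GST fusions in E. coli BL21(DE3) and purified on glutathione Sepharose. Each was incubated at 10 μg/ml overnight at 4°C in TBS-based blocking buffer on cellulose membranes bearing synthetic 15-mer peptides, in which serines replaced cysteines. Bound protein was detected with anti-GST antibody, an HRP anti-mouse secondary and luminol, then imaged and quantified with Genespotter. The binding signal is the normalized, background-subtracted spot intensity averaged over replicates, in arbitrary units that are not the same from one domain to another.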

CaRvs167 = molecular target: CaRvs167
Outline: as §1

CaRvs167-3 = molecular target: CaRvs167-3
Outline: as §1

CaSho1 = molecular target: CaSho1
Outline: as §1

CaSla1-D1-D2 = molecular target: CaSla1-D1-D2
Outline: as §1

CaSla1-D3 = molecular target: CaSla1-D3
Outline: as §1

ScAbp1 = molecular target: ScAbp1
Outline: as §1

ScBbc1 = molecular target: ScBbc1
Outline: as §1

ScBem1-D1 = molecular target: ScBem1-D1
Outline: as §1

ScBzz1-D1 = molecular target: ScBzz1-D1
Outline: as §1

ScBzz1-D2 = molecular target: ScBzz1-D2
Outline: as §1

ScCyk3 = molecular target: ScCyk3
Outline: as §1

ScFus1 = molecular target: ScFus1
Outline: as §1

ScHof1 = molecular target: ScHof1
Outline: as §1

ScHse1 = molecular target: ScHse1
Outline: as §1

ScLsb1 = molecular target: ScLsb1
Outline: as §1

ScLsb2 = molecular target: ScLsb2
Outline: as §1

ScLsb3 = molecular target: ScLsb3
Outline: as §1

ScLsb4 = molecular target: ScLsb4
Outline: as §1

ScMyo3 = molecular target: ScMyo3
Outline: as §1

ScMyo5 = molecular target: ScMyo5
Outline: as §1

ScNbp2 = molecular target: ScNbp2
Outline: as §1

ScPex13 = molecular target: ScPex13
Outline: as §1

ScRvs167 = molecular target: ScRvs167
Outline: as §1

ScSho1 = molecular target: ScSho1
Outline: as §1

ScSla1-D1-D2 = molecular target: ScSla1-D1-D2
Outline: as §1

ScSla1-D3 = molecular target: ScSla1-D3
Outline: as §1

SpAbp1-D1 = molecular target: SpAbp1-D1
Outline: as §1

SpBbc1 = molecular target: SpBbc1
Outline: as §1

SpBzz1-D1 = molecular target: SpBzz1-D1
Outline: as §1

SpBzz1-D2 = molecular target: SpBzz1-D2
Outline: as §1

SpCyk3 = molecular target: SpCyk3
Outline: as §1

SpHof1 = molecular target: SpHof1
Outline: as §1

SpHof1-2 = molecular target: SpHof1-2
Outline: as §1

SpHof1-3 = molecular target: SpHof1-3
Outline: as §1

SpHse1 = molecular target: SpHse1
Outline: as §1

SpLsb1 = molecular target: SpLsb1
Outline: as §1

SpLsb4 = molecular target: SpLsb4
Outline: as §1

SpMyo1 = molecular target: SpMyo1
Outline: as §1

SpNbp2 = molecular target: SpNbp2
Outline: as §1

SpPex13 = molecular target: SpPex13
Outline: as §1

SpRvs167 = molecular target: SpRvs167
Outline: as §1

SpSla1-D1-D2 = molecular target: SpSla1-D1-D2
Outline: as §1

SpSla1-D3 = molecular target: SpSla1-D3
Outline: as §1

AgAbp1 = molecular target: AgAbp1
Outline: as §1

AgBbc1 = molecular target: AgBbc1
Outline: as §1

AgBem1-D1 = molecular target: AgBem1-D1
Outline: as §1

AgBzz1-D1 = molecular target: AgBzz1-D1
Outline: as §1

AgBzz1-D2 = molecular target: AgBzz1-D2
Outline: as §1

AgCyk3 = molecular target: AgCyk3
Outline: as §1

AgFus1 = molecular target: AgFus1
Outline: as §1

AgHof1 = molecular target: AgHof1
Outline: as §1

AgHse1 = molecular target: AgHse1
Outline: as §1

AgLsb1 = molecular target: AgLsb1
Outline: as §1

AgLsb4 = molecular target: AgLsb4
Outline: as §1

AgMyo5 = molecular target: AgMyo5
Outline: as §1

AgNbp2 = molecular target: AgNbp2
Outline: as §1

AgRvs167 = molecular target: AgRvs167
Outline: as §1

AgSho1 = molecular target: AgSho1
Outline: as §1

AgSla1-D1-D2 = molecular target: AgSla1-D1-D2
Outline: as §1

AgSla1-D3 = molecular target: AgSla1-D3
Outline: as §1

CaAbp1-D1 = molecular target: CaAbp1-D1
Outline: as §1

CaAbp1-D2 = molecular target: CaAbp1-D2
Outline: as §1

CaBbc1 = molecular target: CaBbc1
Outline: as §1

CaBem1-D1 = molecular target: CaBem1-D1
Outline: as §1

CaBzz1-D1 = molecular target: CaBzz1-D1
Outline: as §1

CaBzz1-D2 = molecular target: CaBzz1-D2
Outline: as §1

CaCyk3 = molecular target: CaCyk3
Outline: as §1

CaFus1 = molecular target: CaFus1
Outline: as §1

CaHof1 = molecular target: CaHof1
Outline: as §1

CaHse1 = molecular target: CaHse1
Outline: as §1

CaLsb1 = molecular target: CaLsb1
Outline: as §1

CaLsb4 = molecular target: CaLsb4
Outline: as §1

CaMyo5 = molecular target: CaMyo5
Outline: as §1

B1: unnamed (peptide)
chain: VPVAPPPPPASLGQS
SPOT peptide array binding signal intensity (CaNbp2): 17.5
SPOT peptide array binding signal intensity (CaRvs167): ≤ 0
SPOT peptide array binding signal intensity (CaRvs167-3): 1.5
SPOT peptide array binding signal intensity (CaSho1): 28
SPOT peptide array binding signal intensity (CaSla1-D1-D2): ≤ 0
SPOT peptide array binding signal intensity (CaSla1-D3): ≤ 0
SPOT peptide array binding signal intensity (ScAbp1): 0.5
SPOT peptide array binding signal intensity (ScBbc1): 2.5
SPOT peptide array binding signal intensity (ScBem1-D1): 0.5
SPOT peptide array binding signal intensity (ScBzz1-D1): 3
SPOT peptide array binding signal intensity (ScBzz1-D2): 8.5
SPOT peptide array binding signal intensity (ScCyk3): ≤ 0
SPOT peptide array binding signal intensity (ScFus1): ≤ 0
SPOT peptide array binding signal intensity (ScHof1): ≤ 0
SPOT peptide array binding signal intensity (ScHse1): 4
SPOT peptide array binding signal intensity (ScLsb1): ≤ 0
SPOT peptide array binding signal intensity (ScLsb2): ≤ 0
SPOT peptide array binding signal intensity (ScLsb3): ≤ 0
SPOT peptide array binding signal intensity (ScLsb4): 4
SPOT peptide array binding signal intensity (ScMyo3): 372
SPOT peptide array binding signal intensity (ScMyo5): 91
SPOT peptide array binding signal intensity (ScNbp2): ≤ 0
SPOT peptide array binding signal intensity (ScPex13): ≤ 0
SPOT peptide array binding signal intensity (ScRvs167): ≤ 0
SPOT peptide array binding signal intensity (ScSho1): 3
SPOT peptide array binding signal intensity (ScSla1-D1-D2): ≤ 0
SPOT peptide array binding signal intensity (ScSla1-D3): 1.5
SPOT peptide array binding signal intensity (SpAbp1-D1): ≤ 0
SPOT peptide array binding signal intensity (SpBbc1): ≤ 0
SPOT peptide array binding signal intensity (SpBzz1-D1): 237
SPOT peptide array binding signal intensity (SpBzz1-D2): 1.25
SPOT peptide array binding signal intensity (SpCyk3): ≤ 0
SPOT peptide array binding signal intensity (SpHof1): ≤ 0
SPOT peptide array binding signal intensity (SpHof1-2): ≤ 0
SPOT peptide array binding signal intensity (SpHof1-3): 0.5
SPOT peptide array binding signal intensity (SpHse1): 1
SPOT peptide array binding signal intensity (SpLsb1): ≤ 0
SPOT peptide array binding signal intensity (SpLsb4): ≤ 0
SPOT peptide array binding signal intensity (SpMyo1): 49.8
SPOT peptide array binding signal intensity (SpNbp2): 1.5
SPOT peptide array binding signal intensity (SpPex13): ≤ 0
SPOT peptide array binding signal intensity (SpRvs167): 3.33
SPOT peptide array binding signal intensity (SpSla1-D1-D2): ≤ 0
SPOT peptide array binding signal intensity (SpSla1-D3): ≤ 0

B2: unnamed (peptide)
chain: FPPKRKPLLRPQRSD
SPOT peptide array binding signal intensity (AgAbp1): 766
SPOT peptide array binding signal intensity (AgBbc1): 332
SPOT peptide array binding signal intensity (AgBem1-D1): 170
SPOT peptide array binding signal intensity (AgBzz1-D1): 59
SPOT peptide array binding signal intensity (AgBzz1-D2): 81
SPOT peptide array binding signal intensity (AgCyk3): 3.5
SPOT peptide array binding signal intensity (AgFus1): 303
SPOT peptide array binding signal intensity (AgHof1): 156
SPOT peptide array binding signal intensity (AgHse1): 294
SPOT peptide array binding signal intensity (AgLsb1): 26.5
SPOT peptide array binding signal intensity (AgLsb4): 33.5
SPOT peptide array binding signal intensity (AgMyo5): ≤ 0
SPOT peptide array binding signal intensity (AgNbp2): 590
SPOT peptide array binding signal intensity (AgRvs167): 9
SPOT peptide array binding signal intensity (AgSho1): 45
SPOT peptide array binding signal intensity (AgSla1-D1-D2): 230
SPOT peptide array binding signal intensity (AgSla1-D3): 5
SPOT peptide array binding signal intensity (CaAbp1-D1): 1450
SPOT peptide array binding signal intensity (CaAbp1-D2): 2460
SPOT peptide array binding signal intensity (CaBbc1): 793
SPOT peptide array binding signal intensity (CaBem1-D1): 934
SPOT peptide array binding signal intensity (CaBzz1-D1): 257
SPOT peptide array binding signal intensity (CaBzz1-D2): 135
SPOT peptide array binding signal intensity (CaCyk3): 292
SPOT peptide array binding signal intensity (CaFus1): 589
SPOT peptide array binding signal intensity (CaHof1): 1.25
SPOT peptide array binding signal intensity (CaHse1): 57.2
SPOT peptide array binding signal intensity (CaLsb1): ≤ 0
SPOT peptide array binding signal intensity (CaLsb4): 1020
SPOT peptide array binding signal intensity (CaMyo5): 12
SPOT peptide array binding signal intensity (CaNbp2): 371
SPOT peptide array binding signal intensity (CaRvs167): 221
SPOT peptide array binding signal intensity (CaRvs167-3): 18.5
SPOT peptide array binding signal intensity (CaSho1): 245
SPOT peptide array binding signal intensity (CaSla1-D1-D2): 872
SPOT peptide array binding signal intensity (CaSla1-D3): 9.75
SPOT peptide array binding signal intensity (ScAbp1): 598
SPOT peptide array binding signal intensity (ScBbc1): 294
SPOT peptide array binding signal intensity (ScBem1-D1): 87
SPOT peptide array binding signal intensity (ScBzz1-D1): 10.5
SPOT peptide array binding signal intensity (ScBzz1-D2): 50
SPOT peptide array binding signal intensity (ScCyk3): 38
SPOT peptide array binding signal intensity (ScFus1): 138
SPOT peptide array binding signal intensity (ScHof1): 0.25
SPOT peptide array binding signal intensity (ScHse1): 1190
SPOT peptide array binding signal intensity (ScLsb1): 27.8
SPOT peptide array binding signal intensity (ScLsb2): 30
SPOT peptide array binding signal intensity (ScLsb3): 2030
SPOT peptide array binding signal intensity (ScLsb4): 71
SPOT peptide array binding signal intensity (ScMyo3): 7.75
SPOT peptide array binding signal intensity (ScMyo5): 2.75
SPOT peptide array binding signal intensity (ScNbp2): 761
SPOT peptide array binding signal intensity (ScPex13): 52.5
SPOT peptide array binding signal intensity (ScRvs167): 410
SPOT peptide array binding signal intensity (ScSho1): 1040
SPOT peptide array binding signal intensity (ScSla1-D1-D2): 1030
SPOT peptide array binding signal intensity (ScSla1-D3): 16
SPOT peptide array binding signal intensity (SpAbp1-D1): 874
SPOT peptide array binding signal intensity (SpBbc1): 37
SPOT peptide array binding signal intensity (SpBzz1-D1): 444
SPOT peptide array binding signal intensity (SpBzz1-D2): 0.5
SPOT peptide array binding signal intensity (SpCyk3): 5
SPOT peptide array binding signal intensity (SpHof1): 182
SPOT peptide array binding signal intensity (SpHof1-2): 16.8
SPOT peptide array binding signal intensity (SpHof1-3): 285
SPOT peptide array binding signal intensity (SpHse1): 326
SPOT peptide array binding signal intensity (SpLsb1): 153
SPOT peptide array binding signal intensity (SpLsb4): 1630
SPOT peptide array binding signal intensity (SpMyo1): 22.8
SPOT peptide array binding signal intensity (SpNbp2): 286
SPOT peptide array binding signal intensity (SpPex13): 26
SPOT peptide array binding signal intensity (SpRvs167): 536
SPOT peptide array binding signal intensity (SpSla1-D1-D2): 2
SPOT peptide array binding signal intensity (SpSla1-D3): 3
